Screen size: about 330,000 compounds; about 1,400 (0.42%) were called active. Only a selection was taken, and actives are over-represented in it overall. Values without a mark were called inactive.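 The calls were made as follows: active = inhibition above its plate's threshold, mean inhibition of all tested compounds on the plate plus 3 SD (cut at about 37% in these data); inactive = the rest.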
Molecular target: Orexin/Hypocretin receptor type 1 (Homo sapiens) (UniProt O43613)
Test: OX1R (HCRTR1) antagonists, primary screen, fluorescence, CHO/OX1R cells, Fluo-8 calcium, orexin A (AID 434989);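 also: 0% = orexin A challenge wells and 100% = SB-334867-A antagonist wells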
Details: Fluo-8 calcium fluorescence, at 5 µM, active compounds read high

Orexin/Hypocretin receptor type 1 (Homo sapiens), sequence (O43613 whole entry, looked up): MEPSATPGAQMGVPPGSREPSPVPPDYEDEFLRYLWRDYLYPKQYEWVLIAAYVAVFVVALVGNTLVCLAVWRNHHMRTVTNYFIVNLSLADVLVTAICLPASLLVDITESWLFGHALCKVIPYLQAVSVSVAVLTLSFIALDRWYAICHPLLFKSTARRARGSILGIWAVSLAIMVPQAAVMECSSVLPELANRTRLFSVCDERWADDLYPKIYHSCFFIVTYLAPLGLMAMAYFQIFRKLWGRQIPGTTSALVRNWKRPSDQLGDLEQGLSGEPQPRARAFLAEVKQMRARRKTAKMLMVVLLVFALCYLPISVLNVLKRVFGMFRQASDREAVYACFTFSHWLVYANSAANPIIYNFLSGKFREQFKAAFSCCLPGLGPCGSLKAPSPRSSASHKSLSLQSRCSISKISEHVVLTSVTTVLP

How did the inhibition turn out when `COc1ccccc1CNC(=O)c1ccc(Cl)c(S(=O)(=O)N2CCCC2)c1` was run?
Its inhibition is -20%.

`CC(NC(=O)COC(=O)c1ccc2ccccc2n1)c1ccccc1` (configuration not stated) was tested. Which inhibition did it give?
Its inhibition is -14.8%.

With `Cc1ccc(S(=O)(=O)NC[C@H]2O[C@@H](n3cnc4c(N)ncnc43)[C@H](O)[C@@H]2O)s1` as the compound, how does the inhibition read?
The inhibition was -0.44%.

`C=CCOc1cccc(C2C(C(=O)c3ccc(C)o3)=C(O)C(=O)N2CCCn2ccnc2)c1` (configuration not stated) was tested. Which inhibition did it give?
Its inhibition is -1.44%.

For `CC(=O)c1c(C)[nH]c(C(=O)COC(=O)c2cccc(S(=O)(=O)N(C)c3ccccc3)c2)c1C`, which inhibition is on record?
The inhibition was 63.5% (active).

For `O=C(CN1C(=O)NC2(CCCCCC2)C1=O)NCc1ccc(F)cc1`, which inhibition is on record?
Its inhibition is -10.3%.

With `O=C(COC(=O)C1CCCO1)Nc1nc(-c2ccc(F)cc2)cs1` (configuration not stated) as the compound, how does the inhibition read?
Its inhibition is -7.58%.

For `Cc1ccc(NC(=O)c2ccc(Cl)nc2)cc1S(=O)(=O)N1CCOCC1`, which inhibition is on record?
Its inhibition is -13.6%.

Which inhibition does the source give for `Cc1ccc(CNC(=O)Cn2cnc3c(NCc4ccccc4)ncnc32)o1` here?
The inhibition was 10.5%.

How did the inhibition turn out when `COc1cccc(/C=N/Nc2cc(C)nc(-c3ccccc3O)n2)c1O` was run?
The inhibition was 93.8% (active).

`CC(=O)Nc1ccc(S(=O)(=O)NCC(=O)OCC(=O)c2ccc[nH]2)cc1` was tested. Which inhibition did it give?
The inhibition was -2.13%.

How did the inhibition turn out when `CCN1C[C@@H]2[C@@H]3C(=O)N(Cc4ccccc4)C(=O)[C@@H]3[C@](Cc3ccccc3)(C(=O)OC)N2C1=NC1CCCCC1` was run?
The inhibition was -11.5%.

For `CCOC(=O)N1CCN(C(=O)C2CCN(c3ncnc4c3sc3cccc(F)c34)CC2)CC1`, which inhibition is on record?
Its inhibition is 65.7% (active).

`C[N+](C)(CCCCCC[N+](C)(C)CCCN1C(=O)c2cccc3cccc(c23)C1=O)CCCN1C(=O)c2cccc3cccc(c23)C1=O` was tested. Which inhibition did it give?
Its inhibition is -0.77%.

Which inhibition does the source give for `O=C(c1cc(COc2ccc(F)c(F)c2)on1)N1CCOCC1` here?
Its inhibition is -5.38%.

Which inhibition does the source give for `COc1ccc(Nc2oc(-c3ccccc3Cl)nc2C#N)cc1` here?
The inhibition was -16.2%.

With `Cc1cc(N2C(=O)C(O)=C(C(=O)c3ccc(C)o3)C2c2ccc(OCc3ccccc3)cc2)no1` (configuration not stated) as the compound, how does the inhibition read?
The inhibition was -19.8%.

Which inhibition does the source give for `O=C(CCNC(=O)c1ccccc1)Nc1nc2ccccc2s1` here?
Its inhibition is -8.05%.

`CC(=O)N1CCCc2cc(S(=O)(=O)N3CCCC(C(=O)NCc4ccc(Cl)cc4)C3)ccc21` (configuration not stated) was tested. Which inhibition did it give?
The inhibition was -22.5%.

With `COc1cc(SC#N)ccc1N=Cc1c(C)[nH]n(-c2ccc(C)cc2)c1=O` as the compound, how does the inhibition read?
The inhibition was 67.5% (active).

With `CN(Cc1ccccc1)C(=O)COC(=O)/C=C/c1ccc2c(c1)OCO2` as the compound, how does the inhibition read?
The inhibition was -11.9%.

For `C/C(N)=C(/C#N)C(=O)COC(=O)c1cc(-c2ccccc2)nc2ccc(Br)cc12`, which inhibition is on record?
The inhibition was 5.4%.

Which inhibition does the source give for `CC(C)COc1ccc(C(=O)NNC(=O)CCC(=O)c2cccs2)cc1` here?
Its inhibition is -18.4%.

Which inhibition does the source give for `COc1ccc(NC(=O)C2CCCN(S(=O)(=O)c3cccc4cccnc34)C2)cc1OC` (configuration not stated) here?
The inhibition was -27.1%.

With `COc1ccc(C(=O)NC2CCCc3c2cnn3-c2cccc(C)c2C)c(OC)n1` (configuration not stated) as the compound, how does the inhibition read?
The inhibition was 44.8% (active).

With `Cn1c(N)c(C(=O)COC(=O)c2ccc3ccccc3c2)c(=O)n(C)c1=O` as the compound, how does the inhibition read?
Its inhibition is 51.1% (active).

Which inhibition does the source give for `Cn1c(N)c(C(=O)COC(=O)c2cnc(Cl)c(Cl)c2)c(=O)n(C)c1=O` here?
The inhibition was -7.14%.

Reference: PubChem BioAssay AID434989 (The Scripps Research Institute Molecular Screening Center, 2010)
